Compounds with a hit are over-represented: about 9.2% of the library has one in this group of screens.
ELG1 repair inh: ELG1-dependent DNA repair inhibition | HEK293T ELG1-luciferase reporter, luminescence, 16 h; DNA damage induced by 5-fluorouridine | Potency, µM (doses to about 46.1 µM), without a hit: at the top dose activity change, negative = inhibition, most hits filed as inhibitors | actives 2.3% (n = 330,000); note: % is set by controls: 0 for no effect and ±100 for the full control effect; nearly all actives have a fitted effect of over 55% in size
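5-Fluorouridine DNA damage + compound/DMSO, 2,000 cells/well, 16 h, 37 °C/5% CO2. ONE-Glo, 30 min RT, luminescence. Readout = decrease in reporter signal.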
ELG1 genotoxic: inducers of genotoxicity in HEK293T ELG1-luciferase cells. actives 1.3% (n = 330,000). HEK293T ELG1-luciferase reporter, luminescence, 16 h. Potency, µM (series often up to 46 µM), for inactives: at the highest dose activity change, positive = activation, hits mostly activators; note: % of control where 0% means no effect; nearly all actives have a fitted effect of over 60% in size
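Cells (2,000/well) expressing the ELG1-luciferase fusion are dosed by pin tool and kept 16 hr at 37 °C, 5% CO2. Signal comes from ONE-Glo luciferase reagent after 30 min at room temperature.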
FLuc modulator: counter-screen for miR-21 project: firefly luciferase inhibitors or activators; P08659; purified FLuc, Km substrates, luminescence inhibition; Potency, µM (titrated, usually from 57.5 µM), inactives show at the top dose activity change, negative = inhibition, usual class: inhibitors; actives 6.9% (n = 360,000);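 note: plate controls were vehicle for no effect and reference inhibitor for full effect; nearly all actives have a fitted effect of over 55% in size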
Target sequence (P08659 whole entry, looked up): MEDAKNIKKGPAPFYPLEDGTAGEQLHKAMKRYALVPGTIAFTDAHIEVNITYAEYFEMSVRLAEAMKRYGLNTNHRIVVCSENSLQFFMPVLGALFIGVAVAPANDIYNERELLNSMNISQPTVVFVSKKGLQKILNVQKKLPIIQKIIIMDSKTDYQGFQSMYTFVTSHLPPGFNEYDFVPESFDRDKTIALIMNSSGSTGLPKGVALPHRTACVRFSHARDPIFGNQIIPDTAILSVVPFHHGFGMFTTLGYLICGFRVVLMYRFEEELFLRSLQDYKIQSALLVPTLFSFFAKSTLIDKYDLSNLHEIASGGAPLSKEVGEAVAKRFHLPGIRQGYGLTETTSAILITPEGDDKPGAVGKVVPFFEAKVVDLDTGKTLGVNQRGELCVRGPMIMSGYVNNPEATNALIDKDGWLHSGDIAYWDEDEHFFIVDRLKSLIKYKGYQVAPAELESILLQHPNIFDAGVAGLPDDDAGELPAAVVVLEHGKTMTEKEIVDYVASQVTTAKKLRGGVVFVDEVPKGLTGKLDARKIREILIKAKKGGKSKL
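Purified P. pyralis luciferase, 10 nM final, with Km-level 10 uM D-luciferin and 10 uM ATP in 50 mM Tris acetate pH 7.5, 10 mM Mg acetate, 0.01% Tween-20, 0.05% BSA; 6-point qHTS titration about 60 µM downward; luminescence read.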
Rab9 prom act: activates the Rab9 promoter | AID 485297 | actives 2.8% (n = 320,000) | Huh7 Rab9 promoter-luciferase reporter, luminescence, 24 h | Potency, µM (top dose mostly 9.22 µM), without a hit: top-dose activation, negative = inhibition, hits mostly activators; note: % of control where 0% means no effect; nearly all actives have a fitted effect of over 60% in size
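Luminescence from Amplite-detected luciferase (10 minutes, ambient) reports Rab9 promoter activation. Before that, stable Rab9-luciferase Huh7 cells (1500/well, reduced-serum OP-MEM I plus 10% FBS) were exposed to compound for 24 hours at 37C.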
SMN2 splice enh: SMN2 splice variant enhancement. HEK293 SMN2-luciferase splicing reporter, luminescence, 30-36 h. Potency, µM (titrated, usually from 46.1 µM), for inactives: at the highest dose activity change, positive = activation, most hits filed as activators. actives 2.8% (n = 210,000). AID 1458; note: % of control where 0% means no effect; nearly all actives have a fitted effect of over 55% in size
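HEK293 cells carry an SMN2 minigene-luciferase reporter in which exon 7 inclusion puts luciferase in frame. Cells were seeded at 2000 cells/well, attached for 10-12 hours, then exposed to compounds for 30-36 hours at 37C before ONE-Glo luminescence.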
NPC1 promoter act: activates the NPC1 promoter | Huh7 NPC1 promoter luciferase reporter, 24 h | Potency, µM (doses to about 9.22 µM), for the others: at the top dose activation, hits mostly activators | actives 2.4% (n = 320,000) | AID 485313; note: % of control where 0% means no effect; nearly all actives have a fitted effect of over 60% in size
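Luciferase expression driven by the NPC1 promoter was measured in stably transfected Huh7 cells after a 24 h compound incubation, using a luciferase reagent and a luminescence read.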
Numbers without * were called inactive; ? = inconclusive; nt = no result given; [ ] = dose if it differs, or a comment. Calls come from the whole dose curve; as a rule, active = well fitted curve in the direction sought with a large enough effect; inconclusive = small, poorly fitted or top-dose-only effect, or another doubt; inactive = no such curve, though single readings can be large; an effect the other way counts as inactive or inconclusive. Potency is the fitted concentration of half-maximal effect.

SMILES | ELG1 repair inh | ELG1 genotoxic | FLuc modulator | Rab9 prom act | SMN2 splice enh | NPC1 promoter act
CN(C)c1ccc(CNC(=O)C2CCC(CNc3c(N4CCCCC4)c(=O)c3=O)CC2)cc1 (centres undefined) | 0% | -4% | -3% | -2% | nt | 0%
COc1ccc2nc(C(C)O)[nH]c2c1 (centres undefined) | 14% | 0% | -6% | -1% | 9% | 2%
O=C(Cc1csc(NC(=O)Nc2ccc(Cl)cc2)n1)NCc1ccccn1 | ? | 1% | 1.1µM* | ? | nt | ?
COc1ccc(C(=O)COC(=O)CCc2ccccc2)cc1 | -1% | -3% | 27µM* | -2% | nt | -5%
Cc1nn(-c2ccccc2)c(C)c1C(=O)OCC(=O)N1c2ccccc2NC(=O)C1(C)C | 18µM* | -18% | 0% | -4% | -2% | -5%
CCOc1ccc2nc(N3CCCC(C(=O)NCC4CCCO4)C3)sc2c1 (centres undefined) | ? | 13% | 4.8µM* | ? | nt | ?
COc1ccc(-n2nc3cc(N)c(Br)cc3n2)cc1 | ? | 18µM* | 4.8µM* | ? | nt | ?
CCn1c(SC(C)C(=O)Nc2nccs2)nnc1-c1ccncc1 (centres undefined) | 13% | 16% | -2% | -1% | nt | 6%
COC(=O)c1ccc(/C=N/Nc2nc(-c3ccc(C)cc3)cs2)cc1 | ? | 1% | -1% | -2% | 20% | 0%
Cc1nn(-c2ccccc2)c(C)c1/C=N/NC(=O)c1cc(C23CC4CC(CC(C4)C2)C3)[nH]n1 | 16µM* | -13% | ? | -3% | ? | -2%
COc1ccc2nc(/C(C#N)=C\c3ccc(C(=O)O)cc3)[nH]c2c1 | 22% | 2% | 24µM* | 1% | nt | -2%
CCOC(=O)C1(Cc2cccc(OC)c2)CCCN(C(=O)c2ccc(OC)o2)C1 (centres undefined) | ? | ? | 12µM* | 2.5µM* | nt | ?
Cc1cc(C(=O)CSc2ccc3c(c2)OCCO3)c(C)n1C1CC1 | ? | ? | 11µM* | 2.8µM* | ? | ?
O=C(CNc1ccccc1Cl)Nc1cc(S(=O)(=O)N2CCOCC2)ccc1Cl | ? | -7% | 1% | -1% | nt | 0%
Cc1ccc(-c2c(C(=O)N/N=C/C3CC=CCC3)nnn2-c2nonc2N)cc1 (centres undefined) | ? | 1% | 0% | 0% | nt | -5%
CC1(C)Cc2c(sc(NC(=O)c3ccccc3)c2C(=O)O)CO1 | ? | -2% | 6.7µM* | ? | ? | ?
COc1ccc(Br)cc1CN(C)C(C)C(=O)Nc1cc([N+](=O)[O-])ccc1OC (centres undefined) | ? | -2% | 1% | -1% | -20% | -1%
Cc1nc(-n2nc(C)c(Cc3ccc4c(c3)OCO4)c2C)sc1C(=O)Nc1cccc(Cl)c1 | nt | nt | 2% | nt | nt | nt
COc1ccc(NC(=S)c2ccc3ccccc3n2)cc1 | ? | ? | 13µM* | 4µM* | nt | 3.2µM*
COCCn1c(SCC(=O)NNC(=O)c2cc(Cl)ccc2OC)nnc1-c1ccncc1 | 0% | 0% | -1% | -5% | nt | -5%
Cc1ccc(C)c(OCc2cc(C(=O)N3CCNC(=O)C3)no2)c1 | 1% | 0% | 6% | 11% | nt | -6%
CC(C)Cn1c(N)c(C(=O)COC(=O)c2cc(-c3ccccc3)nc3ccccc23)c(=O)n(C)c1=O | 7.3µM* | -7% | -5% | -4% | -39% | -9%
Clc1ccc(OCc2cn3ccccc3n2)c2ncccc12 | ? | ? | 12µM* | 2.8µM* | nt | 3.5µM*
CCOC(=O)CSc1nnc(SCCN2C(=O)c3ccccc3C2=O)s1 | -1% | 1% | 1% | -2% | 15% | 0%
CC(CCc1ccccc1)N1CCN(C)CC1 (centres undefined) | 6% | -3% | 0% | -5% | nt | -6%
SMILES | ELG1 repair inh | ELG1 genotoxic | FLuc modulator | Rab9 prom act | SMN2 splice enh | NPC1 promoter act
Cc1cc(N/N=C/c2ccccc2Br)nc2ccccc12 | ? | 12% | 12µM* | 22% | 86% | 18%
CC(=O)c1ccc(N2CCN(C(=O)CCCCn3c(=O)[nH]c4ccccc4c3=O)CC2)cc1 | nt | nt | 2% | nt | nt | nt
Cc1nc(SCc2nc3ccccc3[nH]2)c2oc3cc([N+](=O)[O-])ccc3c2n1 | 23µM* | 0% | nt | nt | nt | nt
CCn1c(SCC(=O)NCc2ccco2)nc2ccccc2c1=O | 8% | 0% | -2% | 0% | nt | -6%
CN1CCN(c2ccc(-c3ccnn3C(=O)Nc3cccc(C(F)(F)F)c3)cc2)CC1 | ? | ? | 21µM* | 23%[1.84 µM] | 13µM* | 3.5µM*
CCOc1ccc(/C=C2\SC(=S)N(CC(=O)NCCCN3CCOCC3)C2=O)cc1 | ? | -8% | 3µM* | 19% | nt | 1%
CCCOc1ccc(-c2nonc2NC(=O)c2oc3ccc(Cl)cc3c2C)cc1OCCC | nt | nt | -19% | nt | 4% | nt
O=C(CSc1nnc(COc2ccc(Cl)cc2Cl)o1)Nc1ccccn1 | ? | 1% | ? | -3% | nt | 1%
Cc1ccc(S(=O)(=O)N2CCOCC2)cc1NC(=O)COC(=O)CCOc1ccc(C(C)(C)C)cc1 | 15% | 4% | 3.8µM* | -9% | nt | 0%
COc1ccccc1C1N=C(c2ccccc2C)NO1 (centres undefined) | ? | 10µM* | 8.5µM* | ? | nt | 21%
O=C(Nc1ccc(F)cc1)c1cccc(C(=O)Nc2ccc(F)cc2)c1 | 26% | 10% | -1% | 7% | nt | 4%
O=C(Nc1cccc(S(=O)(=O)NC2=NCCC2)c1)c1ccc(C(F)(F)F)cc1 | ? | -3% | nt | nt | nt | nt
COc1ccc(/C=C2\SC(=S)N(c3cccnc3)C2=O)cc1 | 1% | 4% | 6% | 3% | nt | 3%
O=C1CCC2S/C(=C/Nc3ccc(C(F)(F)F)cc3)C(=O)N12 (centres undefined) | ? | -13% | 15µM* | -38% | -80% | -30%
CC(=O)Nc1ccc(OCc2cnc(Cl)s2)cc1 | ? | 10% | -14% | 24% | 12% | 13%
O=C(/C=C/c1ccc(F)cc1)Nc1ccc(S(=O)(=O)Nc2ncccn2)cc1 | ? | 3% | 17µM* | 1% | nt | -1%
N/C(=N\OC(=O)c1ccc2c(c1)OCO2)c1cccc(Br)c1 | ? | ? | 0.13µM* | 4.5µM* | nt | ?
O=C(c1ccco1)N1CCN(c2ncnc3scc(-c4ccc(F)cc4)c23)CC1 | -18% | -3% | -2% | -4% | -3% | -2%
CC(=O)Nc1cnc(NC(=O)c2cccc(F)c2)cc1C | ? | 15µM* | 30µM* | 2.8µM* | 11µM* | 1.6µM*
Cc1ccccc1CCN(C(=O)CN1C(=O)c2ccccc2S1(=O)=O)C(C(=O)NCC1CCCO1)c1ccncc1 (centres undefined) | -1% | 1% | 4% | 2% | -8% | 1%
O=C(O)CCSc1ccc2ccccc2n1 | ? | 9% | 24µM* | 3% | -9% | 0%
Cc1onc(-c2ccccc2Cl)c1C(=O)O/N=C(\N)c1ccccc1 | -3% | 0% | 6% | 7% | nt | 6%
